The values below come from PubChem BioAssay (NCATS).

Values without a mark were called inactive. Records with an inconclusive call do not appear. Active and inactive are the calls of the source. Unless noted, calls come from the whole dose curve; as a rule, active = well fitted curve in either direction with a large enough effect (not every such curve was filed as active); inconclusive = small, poorly fitted or top-dose-only effect, or another doubt; inactive = flat fitted curve, though single readings scatter.

Assay [1] concerns the target Lysosomal acid glucosylceramidase (Homo sapiens) (UniProt P04062). The assay can be described thus: Glucocerebrosidase-p2 (AID 348; in the data active = potency below about 10 µM; note: potency is the fitted concentration of half-maximal effect). The settings on record: purified GBA, blue fluorogenic substrate, 40 min. The essentials:
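Compounds titrated from 0.6 nM upwards against 0.2 nM enzyme in pH 5.9 citric acid/KH2PO4, taurocholate, tween-20; blue fluorogenic substrate 80 uM, 40 min room temperature, stopped and read Ex 365/Em 440 for AC50.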

The nature of assay [2]: AP1 Signaling Pathway (AID 357).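 Note: ME-180 reporter cells stimulated with EGF at its EC50 level; % is set by controls: 0 for no effect and ±100 for the full control effect.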 The settings on record: ME-180 AP-1-bla reporter, EGF-induced, beta-lactamase ratio, 5 h; at 7.69 µM (top of the series) unless noted. The essentials:
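A ratiometric CCF4 readout (405 nm excitation; 460 and 530 nm emission) quantified AP-1-driven beta-lactamase in ME-180 cells after 5 h with compound and EC50 EGF; AC50 values were derived for activators and inhibitors.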

The target of assay [3] is Cytochrome P450 1A2 (Homo sapiens) (UniProt P05177). The assay can be described thus: p450-cyp1a2 (AID 410; calls by dose curve; note: potency is the fitted concentration of half-maximal effect). To be noted: recombinant CYP1A2, luciferin-ME demethylation, luminescence; series mostly up to 11.4 µM. The essentials:
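20nM CYP1A2 with 100uM Luciferin-ME (at Km) in 100mM KPO4; compound preincubated 10 min, NADPH regeneration added, 60 min at room temperature. Luciferin quantified by luminescence after detection reagent; normalized to 57 uM furafylline.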

Assay [4] can be described thus: NFAT Signaling Pathway (AID 444).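 Note: carbachol stimulus at about its EC50 of 1 µM final; % is set by controls: 0 for no effect and ±100 for the full control effect.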 The settings on record: Jurkat NFAT-bla M1, carbachol, beta-lactamase ratio, 5 h; at 7.69 µM (top of the series) unless noted. The essentials: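 Jurkat cells with NFAT-driven β-lactamase reporter and co-expressed M1 receptor, stimulated with carbachol (final 1 uM, ~EC50), compound titration, 5 h at 37 °C. CCF4 loaded 1 h at RT; 460/530 nm ratio gave %activity and AC50.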

The nature of assay [5]: Stat Signaling Pathway (AID 446).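 Note: ME-180 cervical cancer cells given 40 pM IL-6 alongside compound; SIE-controlled beta-lactamase reporter measured as 460/530 nm FRET emission ratio; % is set by controls: 0 for no effect and ±100 for the full control effect.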 To be noted: ME-180 SIE beta-lactamase reporter, IL-6 stimulated, 5 h; at 7.69 µM (top of the series) unless noted. The essentials:
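ME-180 cells carrying a SIE-driven beta-lactamase reporter are stimulated with 40 pM IL-6 for 5 h at 37C in the presence of compound. The 460/530 nm FRET substrate ratio is read after 2.5 h at RT. Data are normalised to 300 pM IL-6 and to 125 nM JAK inhibitor controls.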

For assay [6], the target named is Glucocorticoid receptor (Homo sapiens) (UniProt P04150). The assay can be described thus: GR-GFP Redistribution (AID 450;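 active = compounds whose dose series gives a full or clear partial fitted curve of increased nuclear translocation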; note: potency is the fitted concentration of half-maximal effect). The settings on record: U2OS GR-GFP nuclear translocation, laser cytometry, 2 h.
Assay [7] has as its target Mitogen-activated protein kinase 10 (Mus musculus) (UniProt Q61831). Briefly: JNK3 AlphaScreen Assay (AID 530).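 Note: kinase came from lysate of stimulated human HepG2 cells; signal reports phosphorylation of biotinylated GST-cJun 1-79 at Ser73 with 10 µM ATP; % is set by controls: 0 for no effect and ±100 for the full control effect.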 To be noted: JNK3 lysate, c-Jun phosphorylation; series mostly up to 11.4 µM. In outline:
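Pre-activated (IL-1β/TNFα) JNK3 in HepG2 lysates phosphorylates biotin-GST-cJun(1-79), 10 uM ATP; anti-phospho-cJun(Ser73) AlphaScreen read at room temperature, pH 7.6 Tris buffer. Compounds pre-incubated 15 min as titrations.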

Assay [8] deals with 3',5'-cyclic-AMP phosphodiesterase 4B (Homo sapiens) (UniProt Q07343). The assay can be described thus: qHTS Assay for Inhibitors of PDE-IV (AID 607; active = well fitted activation curve with a large enough effect in the main read-out, with a control signal flat, not every such curve was filed as active; note: % of control where 0% means no effect). The settings on record: HEK293 ACTOne CNG channel cells, membrane potential fluorescence; series mostly up to 22.9 µM. The essentials:
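HEK293 ACTOne cells with CNG channel (1000/well), endogenous PDE4; membrane potential dye, compounds up to 22.9 uM final. Fluorescence Ex 535/Em 590; RO 20-1724 (100 uM final) as reference.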
In general terms: Quantitative high-throughput screening tests each substance at several concentrations.

A short description of assay [9]: qHTS profiling for inhibitors of Plasmodium falciparum proliferation (AID 504749; active = well fitted curve in the direction sought with a large enough effect; an effect the other way counts as inactive or inconclusive; note: nearly all actives have a fitted effect of over 60% in size; note: potency is the fitted concentration of half-maximal effect;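 for activity, negative = inhibition: 0% = DMSO vehicle and full inhibition = artemisinin control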). To be noted: P. falciparum in erythrocytes, SYBR Green DNA, 72 h, at 28.7 µM (top of the series). In outline: (§1)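 P. falciparum-infected erythrocytes (0.3% parasitemia, 2.5% hematocrit) incubated with compound 72 h at 37 C, 5% CO2. Parasite DNA detected by SYBR Green after lysis, overnight at room temperature; normalised to 0.29 uM artemisinin and DMSO.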

A further assay deals with CP192. The assay is described as above. To be noted: P. falciparum in erythrocytes, SYBR Green DNA, 72 h; series mostly up to 28.7 µM. The essentials:
as §1

The next assay relates to CP194. The description is as above. To be noted: P. falciparum in erythrocytes, SYBR Green DNA, 72 h; series mostly up to 28.7 µM. The essentials: as §1
A further assay deals with CP203. Described as above. The settings on record: P. falciparum in erythrocytes, SYBR Green DNA, 72 h; series mostly up to 28.7 µM. In outline:
as §1

The next assay has as its system W2. Described as above. The settings on record: P. falciparum in erythrocytes, SYBR Green DNA, 72 h; series mostly up to 28.7 µM. The essentials:
as §1

Assay [10] deals with Cytochrome P450 2C9 (Homo sapiens) (UniProt P11712). The assay can be described thus: qHTS Assay for Inhibitors and Substrates of Cytochrome P450 2C9 (AID 883; active = well fitted curve in the direction sought with a large enough effect; an effect the other way counts as inactive or inconclusive; note: nearly all actives have a fitted effect of over 60% in size; note: potency is the fitted concentration of half-maximal effect). To be noted: recombinant CYP2C9, luciferin-H luminescence, 60 min; series mostly up to 11.4 µM. In outline: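 Human CYP2C9 (10nM) with Luciferin-H at 100uM (its KM) in 25mM KPO4; compound preincubated 10 min at 37C, then NADPH regeneration for 60 min at 37C. Luciferin read by luminescence after detection reagent; normalized to 57uM sulphaphenazole as full inhibition.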

For assay [11], the target named is Cytochrome P450 3A4 (Homo sapiens) (UniProt P08684). Briefly: qHTS Assay for Inhibitors and Substrates of Cytochrome P450 3A4 (AID 884; active = well fitted curve in the direction sought with a large enough effect; an effect the other way counts as inactive or inconclusive; note: potency is the fitted concentration of half-maximal effect; nearly all actives have a fitted effect of over 50% in size). To be noted: recombinant CYP3A4, Luciferin-PPXE luminescence; series mostly up to 57.1 µM. The essentials: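 20 nM human CYP3A4 with 25 uM Luciferin-PPXE (at KM) in 200 mM KPO4, preincubated 10 min with compound; NADPH regeneration started a 60 min RT reaction. Luciferin detected by luminescence, normalized to 57 uM ketoconazole as full inhibition.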

Assay [12] shares this target. Briefly: qHTS Assay for Activators of Cytochrome P450 3A4 (AID 885; active = well fitted curve in the direction sought with a large enough effect; an effect the other way counts as inactive or inconclusive; note: nearly all actives have a fitted effect of over 65% in size). The settings on record: recombinant CYP3A4, Luciferin-PPXE luminescence, 60 min; series mostly up to 11.4 µM. In outline:
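Human CYP3A4 (20 nM) with Luciferin-PPXE at 25 uM (its KM) in 200 mM KPO4; 10 min compound preincubation, then NADPH regeneration and 60 min reaction at RT. Luciferin read by luminescence; normalized to 57 uM ketoconazole full inhibition.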

In assay [13] the target is Cytochrome P450 2C19 (Homo sapiens) (UniProt P33261). The assay can be described thus: qHTS Assay for Inhibitors and Substrates of Cytochrome P450 2C19 (AID 899; active = well fitted curve in the direction sought with a large enough effect; an effect the other way counts as inactive or inconclusive; note: nearly all actives have a fitted effect of over 60% in size; note: potency is the fitted concentration of half-maximal effect). To be noted: recombinant CYP2C19, luciferin-H EGE luminescence; series mostly up to 11.4 µM. In outline:
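5 nM human CYP2C19 with 10uM Luciferin-H EGE (at KM) in 50mM KPO4, compound preincubated 10 min at 37C, then NADPH regeneration for 60 min at 37C. Luciferin read by luminescence after detection reagent; normalized to 57uM ketoconazole as full inhibition.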

A short description of assay [14]: qHTS Assay for Identification of Small Molecule Agonists for Hypoxia Response Element Signaling Pathway (AID 914; active = well fitted activation curve with a large enough effect in the signal ratio, with a control signal flat, not every such curve was filed as active; the % refers to the signal ratio; note: % of control where 0% means no effect). The settings on record: ME-180 (cervical carcinoma) HRE-bla reporter, beta-lactamase ratio, CoCl2, 17 h; activation: hits give high values. In outline:
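qHTS titration; ME-180 HRE-bla cells; EC50 CoCl2 co-treatment, 17 h at 37 degrees Celsius; CCF4 dye, ex 405nm, em 460nm and 530nm; %Activity from ratio; AC50.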

Assay [15] has as its target Glucocorticoid receptor (Homo sapiens) (UniProt P04150). The assay can be described thus: GR-EFC Redistribution (AID 451; calls by dose curve; note: potency is the fitted concentration of half-maximal effect). The settings on record: CHO-K1 GR-EFC translocation, beta-gal luminescence, 2 h. In outline: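 CHO-K1 cells expressing nuclear EA and GR-ED fragments of b-gal; compounds titrated up to 46 uM final, 2 h at 37 C. GR nuclear translocation read as complemented b-gal luminescence after 1 h RT detection.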

3',5'-cyclic-AMP phosphodiesterase 4B (Homo sapiens), sequence (Q07343 whole entry, looked up): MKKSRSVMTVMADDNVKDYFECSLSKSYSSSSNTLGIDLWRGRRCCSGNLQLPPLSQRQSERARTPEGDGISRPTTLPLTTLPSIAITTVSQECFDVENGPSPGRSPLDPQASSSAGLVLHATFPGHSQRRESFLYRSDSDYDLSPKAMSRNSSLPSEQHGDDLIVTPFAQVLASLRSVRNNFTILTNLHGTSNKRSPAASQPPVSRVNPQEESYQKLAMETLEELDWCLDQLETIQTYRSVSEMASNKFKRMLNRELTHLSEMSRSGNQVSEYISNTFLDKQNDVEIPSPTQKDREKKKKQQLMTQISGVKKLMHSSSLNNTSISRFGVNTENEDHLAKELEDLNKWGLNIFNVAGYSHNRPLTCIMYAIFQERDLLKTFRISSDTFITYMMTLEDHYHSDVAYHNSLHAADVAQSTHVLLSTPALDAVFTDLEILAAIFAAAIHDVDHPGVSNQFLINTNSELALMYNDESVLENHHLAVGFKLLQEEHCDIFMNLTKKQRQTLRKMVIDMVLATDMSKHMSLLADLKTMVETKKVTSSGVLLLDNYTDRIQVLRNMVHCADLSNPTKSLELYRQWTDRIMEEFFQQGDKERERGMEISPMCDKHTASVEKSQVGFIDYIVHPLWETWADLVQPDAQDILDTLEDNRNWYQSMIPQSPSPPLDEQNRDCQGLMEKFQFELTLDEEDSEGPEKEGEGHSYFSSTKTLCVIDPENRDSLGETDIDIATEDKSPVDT
Cytochrome P450 1A2 (Homo sapiens), sequence (P05177 whole entry, looked up): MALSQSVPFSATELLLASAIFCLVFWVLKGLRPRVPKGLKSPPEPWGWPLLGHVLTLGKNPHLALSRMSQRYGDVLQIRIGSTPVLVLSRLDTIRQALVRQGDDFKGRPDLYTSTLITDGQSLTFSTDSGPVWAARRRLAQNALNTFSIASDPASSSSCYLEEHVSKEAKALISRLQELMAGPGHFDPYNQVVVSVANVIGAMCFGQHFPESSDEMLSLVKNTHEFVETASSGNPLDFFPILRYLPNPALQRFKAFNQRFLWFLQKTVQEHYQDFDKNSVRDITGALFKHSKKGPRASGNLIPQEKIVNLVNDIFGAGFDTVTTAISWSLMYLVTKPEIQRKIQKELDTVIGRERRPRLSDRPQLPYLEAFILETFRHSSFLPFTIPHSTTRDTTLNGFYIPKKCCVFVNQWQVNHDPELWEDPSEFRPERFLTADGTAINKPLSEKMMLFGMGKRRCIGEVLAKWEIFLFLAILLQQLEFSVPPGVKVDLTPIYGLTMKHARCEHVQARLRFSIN
Glucocorticoid receptor (Homo sapiens), sequence (P04150 whole entry, looked up, the tested form may be a part): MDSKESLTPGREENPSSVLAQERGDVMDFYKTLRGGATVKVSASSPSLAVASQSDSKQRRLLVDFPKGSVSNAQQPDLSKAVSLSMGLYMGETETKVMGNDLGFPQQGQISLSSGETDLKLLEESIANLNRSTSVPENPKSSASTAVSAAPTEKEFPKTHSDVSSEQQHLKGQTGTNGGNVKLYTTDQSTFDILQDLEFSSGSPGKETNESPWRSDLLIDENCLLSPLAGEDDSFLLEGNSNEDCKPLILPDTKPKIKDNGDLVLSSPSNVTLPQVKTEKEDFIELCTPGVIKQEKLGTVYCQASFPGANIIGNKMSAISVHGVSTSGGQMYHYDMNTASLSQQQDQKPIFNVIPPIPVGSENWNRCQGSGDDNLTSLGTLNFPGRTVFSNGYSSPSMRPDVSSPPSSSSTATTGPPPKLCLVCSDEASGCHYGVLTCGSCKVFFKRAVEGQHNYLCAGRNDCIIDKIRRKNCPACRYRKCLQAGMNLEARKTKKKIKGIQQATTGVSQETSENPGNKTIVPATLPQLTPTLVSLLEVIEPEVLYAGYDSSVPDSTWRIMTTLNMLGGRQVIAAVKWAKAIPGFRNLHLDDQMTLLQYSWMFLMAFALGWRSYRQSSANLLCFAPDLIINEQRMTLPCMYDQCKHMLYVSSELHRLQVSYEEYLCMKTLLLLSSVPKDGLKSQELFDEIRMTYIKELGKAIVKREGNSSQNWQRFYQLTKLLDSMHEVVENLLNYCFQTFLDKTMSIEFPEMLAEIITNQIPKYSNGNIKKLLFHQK
Lysosomal acid glucosylceramidase (Homo sapiens), sequence (P04062 whole entry, looked up): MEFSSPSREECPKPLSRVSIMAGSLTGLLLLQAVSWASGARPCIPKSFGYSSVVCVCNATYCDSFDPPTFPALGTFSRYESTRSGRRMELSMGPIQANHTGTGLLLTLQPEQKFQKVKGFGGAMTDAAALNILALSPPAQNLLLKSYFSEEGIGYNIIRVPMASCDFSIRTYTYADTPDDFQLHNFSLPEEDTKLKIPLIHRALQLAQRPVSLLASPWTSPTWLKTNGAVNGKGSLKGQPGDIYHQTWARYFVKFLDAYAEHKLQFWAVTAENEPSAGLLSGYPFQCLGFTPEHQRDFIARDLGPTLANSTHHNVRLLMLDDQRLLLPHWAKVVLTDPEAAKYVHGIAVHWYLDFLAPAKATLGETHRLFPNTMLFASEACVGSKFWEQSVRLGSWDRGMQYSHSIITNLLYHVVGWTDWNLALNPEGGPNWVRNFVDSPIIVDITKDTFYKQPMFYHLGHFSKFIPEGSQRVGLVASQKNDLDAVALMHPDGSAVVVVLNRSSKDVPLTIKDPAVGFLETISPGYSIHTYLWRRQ
Cytochrome P450 2C19 (Homo sapiens), sequence (P33261 whole entry, looked up): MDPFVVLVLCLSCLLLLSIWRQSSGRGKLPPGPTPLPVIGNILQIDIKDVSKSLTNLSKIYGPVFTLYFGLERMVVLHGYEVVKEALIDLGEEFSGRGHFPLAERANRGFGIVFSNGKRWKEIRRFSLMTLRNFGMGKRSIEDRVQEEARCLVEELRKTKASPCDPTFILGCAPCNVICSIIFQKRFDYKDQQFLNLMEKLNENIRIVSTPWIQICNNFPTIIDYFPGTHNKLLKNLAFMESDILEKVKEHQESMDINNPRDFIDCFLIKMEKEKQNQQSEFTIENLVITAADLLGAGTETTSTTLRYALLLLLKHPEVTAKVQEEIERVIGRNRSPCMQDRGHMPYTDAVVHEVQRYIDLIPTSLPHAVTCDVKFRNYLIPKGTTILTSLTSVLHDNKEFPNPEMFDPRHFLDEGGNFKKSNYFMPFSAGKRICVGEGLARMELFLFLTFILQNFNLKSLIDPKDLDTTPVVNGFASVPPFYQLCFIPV
Cytochrome P450 2C9 (Homo sapiens), sequence (P11712 whole entry, looked up): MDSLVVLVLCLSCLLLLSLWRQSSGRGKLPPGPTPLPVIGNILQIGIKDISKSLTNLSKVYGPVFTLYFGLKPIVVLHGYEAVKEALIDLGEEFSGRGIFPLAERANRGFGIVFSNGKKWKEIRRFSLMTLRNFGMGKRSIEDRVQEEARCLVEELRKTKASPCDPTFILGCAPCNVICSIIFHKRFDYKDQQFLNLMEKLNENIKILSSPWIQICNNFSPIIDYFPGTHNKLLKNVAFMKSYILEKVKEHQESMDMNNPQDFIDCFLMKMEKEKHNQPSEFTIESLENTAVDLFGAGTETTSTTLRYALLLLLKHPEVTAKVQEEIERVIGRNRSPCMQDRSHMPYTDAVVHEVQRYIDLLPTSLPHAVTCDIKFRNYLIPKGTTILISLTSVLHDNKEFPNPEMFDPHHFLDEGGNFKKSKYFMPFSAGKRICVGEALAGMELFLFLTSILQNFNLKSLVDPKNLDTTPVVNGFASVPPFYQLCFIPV
Cytochrome P450 3A4 (Homo sapiens), sequence (P08684 whole entry, looked up): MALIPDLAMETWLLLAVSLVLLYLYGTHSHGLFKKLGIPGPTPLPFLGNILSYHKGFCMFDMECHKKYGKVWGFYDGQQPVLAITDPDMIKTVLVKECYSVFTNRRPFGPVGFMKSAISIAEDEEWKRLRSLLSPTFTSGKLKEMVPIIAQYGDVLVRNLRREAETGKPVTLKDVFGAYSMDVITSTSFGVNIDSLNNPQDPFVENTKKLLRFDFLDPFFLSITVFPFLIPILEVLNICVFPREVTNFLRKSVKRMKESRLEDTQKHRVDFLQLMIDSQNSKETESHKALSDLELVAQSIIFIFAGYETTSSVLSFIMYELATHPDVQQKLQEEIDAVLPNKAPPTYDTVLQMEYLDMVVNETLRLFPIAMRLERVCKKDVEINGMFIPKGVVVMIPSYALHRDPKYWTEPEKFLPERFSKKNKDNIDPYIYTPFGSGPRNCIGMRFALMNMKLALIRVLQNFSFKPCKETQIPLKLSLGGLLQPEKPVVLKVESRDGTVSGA

As to `O=C(CCCc1ccccn1)c1ccccc1`, the Potency in [1] is greater than 11.4 µM; in [3] it was 5.01 µM (active); in assay [6], greater than 46 µM. The activity change, negative = inhibition in assay [2] was 4.82%; in assay [4], 1.79%. Moreover, in assay [5], the activity, negative = inhibition was 2.46%. The Potency entry in [7] and in assay [8] was “inactive” in each case.
Take `O=C(O)[C@@H](O)[C@@H](O)[C@H](O)[C@H](O)CO`: the results for the Potency (in assay [1]; in the assay with W2) were greater than 11.4 µM and 4.78 µM (active), respectively. Further, the figures for the activity change, negative = inhibition in assay [2], in assay [3] and in [4] were -1.8%, -5.5% [at 2.29 µM] and 5.42%, respectively. Further, the activity, negative = inhibition in assay [5] was -3.53%; in assay [9] (parasite line B), -24%. Besides, the Potency result (in assay [7]; in [8]; with CP192; in the assay with CP194; in the assay with CP203) was “inactive” in each case.
`c1cc(CSSCc2ccncc2)ccn1`: the Potency was greater than 11.4 µM in assay [1]; 2 µM (active) in assay [3]; greater than 46 µM in [6]; 1.58 µM (active) in assay [10]; 2.51 µM (active) in assay [11]; 1.26 µM (active) in assay [13]. Moreover, the results for the activity change, negative = inhibition in [2] and in assay [4] were -3.12% and 12.2%, respectively. For the same molecule, the activity, negative = inhibition in assay [5] was -6.55%. Also, the Potency result in [7], in assay [8] and in assay [12] was “inactive” in each case.
Consider `C[C@]12CC[C@H]3c4ccc(O)cc4CC[C@@H]3[C@H]1CC[C@@H]2OP(=O)(O)O`, for which, in assay [1], the Potency was greater than 11.4 µM. The activity change, negative = inhibition in assay [2] was -3.92%; in assay [3], -11.2% [at 2.29 µM]; in [4], 9.37%. The figures for the activity, negative = inhibition in assay [5], in [9] (parasite line A) and in [9] (parasite line B) were 2.17%, 12.7% and 13.6%, respectively. Also, the Potency result (in [7]; in assay [8]; in the assay on CP192; in the assay on CP194; in the assay with CP203; in the assay on W2) was “inactive” each time. Besides, the activation in [14] was 11.8%.
`O=C1c2ccccc2C(=O)c2c(NC3CCCCC3)ccc(Nc3ccc(S(=O)(=O)O)cc3)c21`: the Potency in assay [1] is greater than 11.4 µM; in assay [3], 1.26 µM (active); in assay [6], greater than 46 µM; in assay [15], greater than 9.22 µM; in assay [13] it was 3.98 µM (active). In addition, the activity change, negative = inhibition was -7.28% in assay [2] and -27.6% in assay [4]. Moreover, in assay [5], the activity, negative = inhibition was -10.9%. Moreover, in [8], the Potency entry is “inactive”.
With `Cn1c(=O)c2[nH]c(CSCc3ccccc3)nc2n(C)c1=O`, the figures for the Potency in assay [1], in [6] and in [15] were greater than 11.4 µM, greater than 46 µM and greater than 9.22 µM, respectively. In addition, the activity change, negative = inhibition is 12.7% in [2], -15.4% [at 2.29 µM] in assay [3] and 8.43% in assay [4]. In addition, the activity, negative = inhibition in [5] was 4.21%. Also, the Potency entry in assay [8] and in assay [13] was “inactive” each time.
Take `O=C(O)c1cccc(CN2CCCCC2)c1`: the Potency in assay [1] is greater than 11.4 µM; in assay [6] it was greater than 46 µM; in [15], greater than 9.22 µM. Moreover, the activity change, negative = inhibition is 9.32% in assay [2] and -15.5% in assay [4]. Moreover, the Potency entry in assay [3], in assay [8] and in assay [10] was “inactive” in each case. For the same molecule, the activity, negative = inhibition in assay [5] was 3.88%.
